These results are taken from PubChem BioAssay (Tox21).

Each structure is given as a SMILES string. Where “and” joins values, the source holds several entries; their conditions need not be identical. Identical values can stand only once. Records with an inconclusive call do not appear. Where a call stands in place of a potency, no number is given. Calls of active or inactive are those of the source. The call rests on the fitted dose curve; in most records, active means well fitted cell-killing curve with a large enough effect in the repeat runs; inconclusive means weak or mixed curves; inactive means flat fitted curve, though single readings scatter.
Potency means the concentration at half of the fitted maximal effect.

The nature of this assay: qHTS assay to identify small molecule antagonists of the TGF-beta/Smad signaling pathway - cell viability counter screen (AID 1346824). Further: nearly all actives have a fitted effect of over 50% in size. To be noted: SBE-bla HEK293T viability, CellTiter-Glo luminescence; series mostly up to 76.8 µM. The source says: U.S. Tox21 Program National Center for Advancing Translational Sciences [NCATS] NIH Chemical Genomics Center [NCGC] U.S. Environmental Protection Agency [EPA] National Institutes of Environmental Health Sciences [NIEHS] National Toxicology Program [NTP] U.S. Food and Drug Administration [FDA] Tox21 Assay Overview: Transforming growth factor beta (TGF-beta) superfamily consists of a large number of structurally related dimeric proteins that act as hormones or local mediators in regulating a wide range of biological functions. This superfamily includes TGF-betas themselves, the bone morphogenetic proteins (BMPs) and the activins. These ligands induce oligomerization of serine/threonine receptor kinases and phosphorylate the cytoplasmic signaling molecules of Smad protein family. CellSensor SBE-bla HEK 293T cell line (Life Technologies, Carlsbad, CA), responsive to TGF-beta was used to screen Tox21 10K compound library for identification of agonists/antagonists of the Smad signaling pathway. This cell line contains a beta-lactamase reporter gene under control of the Smad binding element (SBE) stably integrated into HEK 293T cells. Also cytotoxicity of the compounds was tested in parallel by measuring the cell viability using CellTiter-Glo assay system in the same wells.
Tox21 Assay Protocol Summary: SBE-bla HEK 293T cells were dispensed at 4,000/well in 5 uL of assay medium into black wall/clear-bottom 1536-well plates using a Multidrop Combi (ThermoFisher Scientific, Waltham, MA) dispenser. After the assay plates were incubated at 37 C and 5% CO2 for an overnight, 23 nL of compounds dissolved in DMSO, positive controls or DMSO only was transferred to the assay plate by a Pintool station (Kalypsys, San Diego, CA). Compound transfer was followed by the addition of 1 uL of 0.25 ng/mL TGF-beta1 or assay buffer using two separate tips of Flying Reagent Dispenser (FRD, Aurora Discovery, San Diego, CA). The assay plates were incubated at 37 C and 5% CO2 for 5 hr. One uL of LiveBLAzer B/G FRET substrate (Life Technologies) was added using a Flying Reagent Dispenser (FRD, Aurora Discovery, San Diego, CA) and the plates were incubated at room temperature for 2 hr. Fluorescence intensity (405 nm excitation, 460 nm and 530 nm emissions) was measured using an Envision plate reader (PerkinElmer, Shelton, CT). For cytotoxicity read, 4 uL of CellTiter-Glo reagent (Promega Corporation, Madison, WI) was added to each well of the assay plates using FRD. After 30 min incubation at room temperature, the luminescence intensity was measured using ViewLux plate reader (PerkinElmer).
As to `Clc1ccc(C(Cl)(Cl)Cl)cc1`, the Potency result was “inactive”.

In the case of `CCCCCCCCCCCCCl`, the Potency entry was “inactive”.

Regarding `CN(C)c1ccccc1`, the Potency entry is “inactive”.

Take `O=C1C(Cl)=C(Cl)C(=O)c2ccccc21`: the Potency is 49.1 µM (active) and 49 µM (active).

`Oc1ccc(Cl)cc1Cc1ccccc1`: the Potency result was “inactive”.

`C[N+](C)(C)C`: the Potency result was “inactive”.

For the molecule `COP(=O)(NC(C)=O)SC` (stereo not given), the Potency result was “inactive”.

With `C[C@]12CCC(=O)C=C1CC[C@@H]1[C@@H]2CC[C@@]2(C)[C@H]1CC[C@]2(C)O`, the Potency result is “inactive”.

As for `Brc1ccc(Br)cc1`, the Potency result is “inactive”.

Consider `CSc1nc(NC(C)C)nc(NC(C)C)n1`, for which the Potency result was “inactive”.

With `COc1ccc(O)c(C(C)(C)C)c1`, the Potency result was “inactive”.

As to `CCN(CC)C(=O)C(C)Oc1cccc2ccccc12` (stereo not given), the Potency result was “inactive”.

As for `CCCCC(C#N)(Cn1cncn1)c1ccc(Cl)cc1` (stereo not given), the Potency entry was “inactive”.

On to `CCNc1nc(Cl)nc(NC(C)(C)C#N)n1`, for which the Potency result is “inactive”.

Take `C=C(C)C#N`: the Potency result was “inactive”.

On to `S=c1[nH]c2ccccc2[nH]1`, for which the Potency entry is “inactive”.

For the molecule `CC(C)=CC1C(C(=O)OCc2cccc(Oc3ccccc3)c2)C1(C)C` (stereo not given), the Potency result was “inactive”.

Regarding `CCOP(=O)(OCC)OCC`, the Potency entry was “inactive”.

As to `CN(C)P(=O)(N(C)C)N(C)C`, the Potency entry was “inactive”.

Take `COc1ccc(C=O)cc1OC`: the Potency entry is “inactive”.

`CCC[CH2][Sn]([Cl])([CH2]CCC)[CH2]CCC`: the Potency was 1.38 µM (active) and 2.19 µM (active).

Turning to `COc1ccc(CO)cc1`, the Potency result was “inactive”.

Consider `Cc1ccc(N=CN(C)C=Nc2ccc(C)cc2C)c(C)c1`, for which the Potency result was “inactive”.

As to `Nc1ccc2ccccc2c1`, the Potency result is “inactive”.

Take `CCOS(=O)(=O)OCC`: the Potency entry was “inactive”.

With `CC(C)(c1ccccc1)c1ccc(O)c(C(C)(C)c2ccccc2)c1`, the Potency is 54.4 µM (active) and 43.6 µM (active).

Take `Cc1cc(Cl)ccc1N=CN(C)C`: the Potency entry is “inactive”.

`CNC(=O)Oc1cccc2c1OC(C)(C)C2`: the Potency entry was “inactive”.

For `Cl`, the Potency entry was “inactive”.

As for `CCNCC`, the Potency result was “inactive”.

In the case of `c1ccc2c(c1)Nc1ccccc1S2`, the Potency result was “inactive”.

Take `O=P(OCCCl)(OCCCl)OCCCl`: the Potency result was “inactive”.

On to `CNC(=O)CSP(=S)(OC)OC`, for which the Potency entry is “inactive”.

For the molecule `O=C1Nc2ccc(Cl)cc2C(c2ccccc2)=NC1O` (stereo not given), the Potency result is “inactive”.

Take `ClC(Cl)=C(Cl)C(Cl)=C(Cl)Cl`: the Potency result is “inactive”.

As to `CCCCOCCOC(C)=O`, the Potency entry was “inactive”.

With `Clc1cccc(Cl)c1`, the Potency result was “inactive”.

As to `CC(C)(c1ccc(OCC2CO2)cc1)c1ccc(OCC2CO2)cc1` (stereo not given), the Potency result was “inactive”.

Take `Nc1ncn[nH]1`: the Potency result is “inactive”.

Turning to `c1ccc(C2CO2)cc1` (stereo not given), the Potency entry was “inactive”.
